Reference: the supplement of paper PMC10849652
The full data set covers some 7,900 targets. This sample favours those with a hit. About 0.6% of all pairs of compound and target were hits.

Legend:
Test in all cases: log2 fold change, soluble protein after heating vs DMSO (PISA); higher = thermal stabilisation; K562 cells, 10 uM, 30 min; active = over 0.2 and 3.5 SD of the protein, either way, in both replicates (recomputed)
[1] = compound: C1=CC=C(C=C1)[C@H](COC2=CC3=C(C=C2)NC(=O)N3)NC(=O)C4=CC=CN(C4=O)CC5=CC(=C(C=C5)F)F
How it was run: (§1)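 K562 cells at 2×10^6 cells/mL were treated for 30 min with 10 μM compound, and aliquots were heated for 3 min over 48°C-58°C before pooling. Extraction used PBS with 0.5% NP-40 at 4°C, and soluble protein was the supernatant after 21,000xg for 90 min, measured by TMTpro 16plex LC-MS/MS with channel sums equalised. Thermal stability values, relative to control samples and from duplicates, are log2 fold changes.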

[2] = compound: CC1=C(SC2=C1C(=N[C@H](C3=NN=C(N32)C)CC(=O)N)C4=CC=C(C=C4)Cl)C
How it was run: as §1

[3] = compound: CC1=C2C(=CC=C1)N=C(N(C2=O)C3=CC=CC=C3C)CN4C=NC5=C(N=CN=C54)N
How it was run: as §1

[4] = compound: Cc1sc2c(c1C)C(c1ccc(Cl)cc1)=N[C@@H](CC(=O)OC(C)(C)C)c1nnc(C)n1-2
How it was run: as §1

[5] = compound: c1ccc([C@@H]2C[C@H]2NC2CCNCC2)cc1
How it was run: as §1

Measured: log2 fold change

IFNGR1 (UniProt P15260)
inactive: [1] 0.106 | [2] 0.105 | [3] 0.028 | [4] 0.046 | [5] 0.03

HSPA8 (UniProt E9PK54)
inactive: [1] 0.004 | [2] -0.108 | [3] 0.037 | [4] 0.099 | [5] -0.001

HHEX (UniProt Q03014)
Chain of UniProt Q03014 (Q03014 whole entry, looked up): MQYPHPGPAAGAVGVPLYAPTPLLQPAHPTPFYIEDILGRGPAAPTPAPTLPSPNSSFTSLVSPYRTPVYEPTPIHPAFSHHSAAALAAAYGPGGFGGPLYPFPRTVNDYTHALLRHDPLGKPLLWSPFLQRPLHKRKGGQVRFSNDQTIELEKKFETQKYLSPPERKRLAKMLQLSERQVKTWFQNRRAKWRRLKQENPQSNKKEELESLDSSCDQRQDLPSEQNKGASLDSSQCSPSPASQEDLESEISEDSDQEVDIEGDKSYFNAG
inactive: [1] 0.054 | [2] 0.187 | [3] 0.469 | [4] 0.026 | [5] 0.516

GNS (UniProt P15586)
Chain of UniProt P15586 (P15586 whole entry, looked up): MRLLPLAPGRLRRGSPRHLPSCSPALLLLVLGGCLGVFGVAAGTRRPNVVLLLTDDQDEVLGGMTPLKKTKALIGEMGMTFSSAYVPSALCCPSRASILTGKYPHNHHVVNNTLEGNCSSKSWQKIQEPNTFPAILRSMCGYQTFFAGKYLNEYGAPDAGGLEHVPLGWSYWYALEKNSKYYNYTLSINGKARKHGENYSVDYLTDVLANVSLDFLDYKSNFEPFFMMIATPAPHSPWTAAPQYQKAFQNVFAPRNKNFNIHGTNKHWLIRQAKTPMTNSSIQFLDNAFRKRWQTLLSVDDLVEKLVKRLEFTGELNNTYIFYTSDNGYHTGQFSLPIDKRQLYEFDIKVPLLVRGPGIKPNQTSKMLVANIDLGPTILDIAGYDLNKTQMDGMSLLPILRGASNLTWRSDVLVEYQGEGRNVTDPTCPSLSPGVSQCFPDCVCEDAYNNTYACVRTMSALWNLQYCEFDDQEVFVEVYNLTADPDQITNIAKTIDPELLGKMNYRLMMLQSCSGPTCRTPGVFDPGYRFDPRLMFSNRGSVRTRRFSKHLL
inactive: [1] 0.037 | [2] 0.011 | [3] 0.013 | [4] -0.001 | [5] 0.027

GDPD1 (UniProt Q8N9F7)
Chain of UniProt Q8N9F7 (Q8N9F7 whole entry, looked up): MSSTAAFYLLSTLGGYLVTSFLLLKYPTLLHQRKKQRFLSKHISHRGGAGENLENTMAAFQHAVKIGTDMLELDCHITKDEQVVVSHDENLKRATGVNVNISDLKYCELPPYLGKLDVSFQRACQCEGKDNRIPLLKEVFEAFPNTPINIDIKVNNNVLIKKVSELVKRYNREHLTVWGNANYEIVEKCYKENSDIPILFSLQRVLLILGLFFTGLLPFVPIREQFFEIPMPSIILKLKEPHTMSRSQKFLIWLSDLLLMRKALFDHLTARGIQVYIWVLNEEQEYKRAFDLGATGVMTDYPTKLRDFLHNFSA
inactive: [1] -0.054 | [2] 0.003 | [3] 0.057 | [4] -0.024 | [5] 0.034

GNG5 (UniProt P63218)
Chain of UniProt P63218 (P63218 whole entry, looked up): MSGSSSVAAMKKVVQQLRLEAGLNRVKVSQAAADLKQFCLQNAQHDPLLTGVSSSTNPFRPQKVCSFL
inactive: [1] 0.044 | [2] 0.063 | [3] 0.012 | [4] -0.064 | [5] 0.018

GLS isoform 3 (UniProt O94925)
Chain of UniProt O94925 (O94925 whole entry, looked up): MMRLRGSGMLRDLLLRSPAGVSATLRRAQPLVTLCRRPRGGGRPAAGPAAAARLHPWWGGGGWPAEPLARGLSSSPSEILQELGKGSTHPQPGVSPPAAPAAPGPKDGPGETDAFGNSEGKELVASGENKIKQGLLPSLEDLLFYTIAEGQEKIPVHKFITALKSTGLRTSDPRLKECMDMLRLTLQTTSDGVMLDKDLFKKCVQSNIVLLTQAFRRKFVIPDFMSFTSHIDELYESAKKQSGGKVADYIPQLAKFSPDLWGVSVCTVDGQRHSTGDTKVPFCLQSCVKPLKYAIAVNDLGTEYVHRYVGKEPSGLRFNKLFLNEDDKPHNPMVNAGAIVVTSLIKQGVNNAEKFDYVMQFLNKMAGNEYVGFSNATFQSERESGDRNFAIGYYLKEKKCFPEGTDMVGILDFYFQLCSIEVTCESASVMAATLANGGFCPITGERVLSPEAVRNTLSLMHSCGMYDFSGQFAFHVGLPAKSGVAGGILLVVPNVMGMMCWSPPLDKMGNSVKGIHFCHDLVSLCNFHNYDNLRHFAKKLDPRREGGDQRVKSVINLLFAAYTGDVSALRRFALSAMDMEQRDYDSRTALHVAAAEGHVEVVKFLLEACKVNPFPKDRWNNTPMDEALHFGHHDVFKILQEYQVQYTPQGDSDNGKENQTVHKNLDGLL
inactive: [1] -0.077 | [2] 0.204 | [3] 0.024 | [4] -0.168 | [5] 0.067

IDI1 isoform 2 (UniProt Q13907)
Chain of UniProt Q13907 (Q13907 whole entry, looked up): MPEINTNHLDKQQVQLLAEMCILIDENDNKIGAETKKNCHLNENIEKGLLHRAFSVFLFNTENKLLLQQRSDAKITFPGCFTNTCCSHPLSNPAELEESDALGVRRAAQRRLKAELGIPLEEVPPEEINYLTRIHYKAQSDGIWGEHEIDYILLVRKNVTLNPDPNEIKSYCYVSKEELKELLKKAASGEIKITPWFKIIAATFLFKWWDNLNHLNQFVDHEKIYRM
inactive: [1] -0.024 | [2] 0.024 | [3] 0.037 | [4] 0.003 | [5] -0.007

GIGYF2 (UniProt Q6Y7W6)
Chain of UniProt Q6Y7W6 (Q6Y7W6 whole entry, looked up): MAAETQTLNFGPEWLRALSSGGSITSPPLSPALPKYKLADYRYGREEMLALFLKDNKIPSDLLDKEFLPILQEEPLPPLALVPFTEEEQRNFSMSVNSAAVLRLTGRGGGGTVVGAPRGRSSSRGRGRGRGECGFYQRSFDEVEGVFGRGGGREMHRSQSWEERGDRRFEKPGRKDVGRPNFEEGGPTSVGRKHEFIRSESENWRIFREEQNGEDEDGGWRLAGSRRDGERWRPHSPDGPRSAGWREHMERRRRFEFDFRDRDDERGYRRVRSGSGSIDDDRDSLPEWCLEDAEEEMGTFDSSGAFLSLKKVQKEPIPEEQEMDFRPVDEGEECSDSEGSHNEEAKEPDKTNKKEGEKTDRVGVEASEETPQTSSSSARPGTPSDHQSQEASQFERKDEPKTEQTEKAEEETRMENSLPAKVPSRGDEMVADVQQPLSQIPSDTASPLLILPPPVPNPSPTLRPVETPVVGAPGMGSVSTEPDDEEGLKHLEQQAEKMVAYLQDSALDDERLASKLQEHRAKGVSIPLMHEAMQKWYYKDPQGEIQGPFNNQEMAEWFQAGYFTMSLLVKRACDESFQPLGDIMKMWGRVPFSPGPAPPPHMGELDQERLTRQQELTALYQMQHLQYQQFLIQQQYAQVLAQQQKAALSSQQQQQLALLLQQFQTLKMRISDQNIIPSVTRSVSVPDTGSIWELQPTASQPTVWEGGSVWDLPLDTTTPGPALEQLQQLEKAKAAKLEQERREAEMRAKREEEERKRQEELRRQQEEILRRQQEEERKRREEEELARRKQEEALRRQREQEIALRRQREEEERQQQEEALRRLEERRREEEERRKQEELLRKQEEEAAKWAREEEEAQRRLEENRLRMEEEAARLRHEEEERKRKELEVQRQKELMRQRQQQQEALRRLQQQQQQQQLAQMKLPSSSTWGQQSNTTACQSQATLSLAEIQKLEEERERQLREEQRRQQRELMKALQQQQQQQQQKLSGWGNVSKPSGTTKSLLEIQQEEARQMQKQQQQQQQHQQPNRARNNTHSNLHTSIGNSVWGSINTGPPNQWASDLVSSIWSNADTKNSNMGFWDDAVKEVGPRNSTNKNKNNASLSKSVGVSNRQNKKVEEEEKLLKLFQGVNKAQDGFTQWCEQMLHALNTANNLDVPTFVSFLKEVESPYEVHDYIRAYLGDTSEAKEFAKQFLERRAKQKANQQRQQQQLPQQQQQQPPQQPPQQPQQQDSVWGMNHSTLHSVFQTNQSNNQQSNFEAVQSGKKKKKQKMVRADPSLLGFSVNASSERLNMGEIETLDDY
inactive: [1] -0.006 | [2] 0.057 | [3] 0.057 | [4] 0.012 | [5] -0.046

GNPAT (UniProt O15228)
inactive: [1] -0.034 | [2] 0.043 | [3] 0.07 | [4] -0.01 | [5] -0.036

GNL3 (UniProt Q9BVP2)
Chain of UniProt Q9BVP2 (Q9BVP2 whole entry, looked up): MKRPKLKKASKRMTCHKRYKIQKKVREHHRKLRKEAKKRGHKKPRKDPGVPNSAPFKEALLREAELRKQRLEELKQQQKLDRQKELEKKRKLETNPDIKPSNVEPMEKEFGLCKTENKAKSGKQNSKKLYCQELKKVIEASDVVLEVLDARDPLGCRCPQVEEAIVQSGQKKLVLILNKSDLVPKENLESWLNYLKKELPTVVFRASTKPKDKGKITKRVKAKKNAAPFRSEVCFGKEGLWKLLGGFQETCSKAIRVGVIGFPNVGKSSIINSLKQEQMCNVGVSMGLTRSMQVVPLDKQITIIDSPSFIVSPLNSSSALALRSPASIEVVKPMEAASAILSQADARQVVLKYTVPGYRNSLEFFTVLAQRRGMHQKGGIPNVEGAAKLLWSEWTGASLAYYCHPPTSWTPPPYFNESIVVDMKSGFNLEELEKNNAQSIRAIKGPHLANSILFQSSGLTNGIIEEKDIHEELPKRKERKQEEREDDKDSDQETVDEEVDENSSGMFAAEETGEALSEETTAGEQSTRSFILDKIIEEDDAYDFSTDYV
inactive: [1] 0.101 | [2] 0.112 | [3] 0.164 | [4] -0.131 | [5] -0.053

HIC2 (UniProt Q96JB3)
inactive: [1] 0.163 | [2] -0.053 | [3] -0.048 | [4] 0.205 | [5] 0.078

IFT74 (UniProt Q96LB3)
inactive: [1] 0.134 | [2] 0.11 | [3] 0.163 | [4] 0.003 | [5] -0.069

FOXK1 (UniProt P85037)
inactive: [1] 0.104 | [2] -0.042 | [3] 0.253 | [4] -0.402 | [5] 0.049

GEMIN6 (UniProt Q8WXD5)
Chain of UniProt Q8WXD5 (Q8WXD5 whole entry, looked up): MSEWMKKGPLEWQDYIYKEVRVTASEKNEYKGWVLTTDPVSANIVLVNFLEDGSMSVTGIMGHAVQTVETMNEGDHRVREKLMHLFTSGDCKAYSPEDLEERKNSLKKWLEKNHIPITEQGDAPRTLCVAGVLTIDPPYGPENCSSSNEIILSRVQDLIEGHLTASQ
inactive: [1] 0.027 | [2] -0.111 | [3] -0.053 | [4] -0.113 | [5] -0.063

HNRNPUL1 (UniProt Q9BUJ2)
Chain of UniProt Q9BUJ2 (Q9BUJ2 whole entry, looked up): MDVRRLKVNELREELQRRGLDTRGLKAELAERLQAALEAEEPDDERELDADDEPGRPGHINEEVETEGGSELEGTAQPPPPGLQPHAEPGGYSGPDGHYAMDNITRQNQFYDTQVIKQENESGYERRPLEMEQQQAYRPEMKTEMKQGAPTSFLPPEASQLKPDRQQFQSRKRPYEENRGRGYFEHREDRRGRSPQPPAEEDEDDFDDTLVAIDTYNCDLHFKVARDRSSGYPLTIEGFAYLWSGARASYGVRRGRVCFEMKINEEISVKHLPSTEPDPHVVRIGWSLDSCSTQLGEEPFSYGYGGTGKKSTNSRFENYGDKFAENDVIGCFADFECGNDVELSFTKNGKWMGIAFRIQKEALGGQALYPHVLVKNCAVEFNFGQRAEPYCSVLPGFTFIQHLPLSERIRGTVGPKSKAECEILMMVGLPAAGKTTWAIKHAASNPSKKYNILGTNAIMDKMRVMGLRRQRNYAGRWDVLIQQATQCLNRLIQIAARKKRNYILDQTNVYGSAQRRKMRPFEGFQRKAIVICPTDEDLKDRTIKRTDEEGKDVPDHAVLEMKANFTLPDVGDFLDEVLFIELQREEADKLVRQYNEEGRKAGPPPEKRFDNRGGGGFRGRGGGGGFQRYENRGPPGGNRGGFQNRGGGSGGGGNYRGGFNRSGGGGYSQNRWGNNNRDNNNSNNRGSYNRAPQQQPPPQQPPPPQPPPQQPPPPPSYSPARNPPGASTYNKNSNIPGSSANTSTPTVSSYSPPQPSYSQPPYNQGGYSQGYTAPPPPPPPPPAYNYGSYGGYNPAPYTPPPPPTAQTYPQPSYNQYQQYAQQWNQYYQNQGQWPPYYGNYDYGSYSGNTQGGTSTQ
inactive: [1] -0.021 | [2] -0.028 | [3] 0.024 | [4] 0.07 | [5] 0.058

GID4 (UniProt Q8IVV7)
inactive: [1] -0.012 | [2] -0.021 | [3] 0.138 | [4] 0.048 | [5] 0.009
